High-throughput results deposited in PubChem by several laboratories.
A selection: hits, their analogues and other compounds. The true share with any hit is near 0.8%.
TNAP act DEA: human TNAP enzyme activators, primary screen, biochemical, luminescent, intermediate phosphate acceptor level | activation factor at 20 µM | 64,000 tested, under 10 active | purified TNAP, CDP-star luminescence, 100 mM DEA, 30 min; stronger effect = higher value; scale: 0 levamisole-inhibited, 1 vehicle-only enzyme | AID 813, 2007 | Alkaline phosphatase, tissue-nonspecific isozyme (Homo sapiens), P05186;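 active = activation factor of at least 2 at 20 µM, relative to controls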
HePTP inh: inhibitors of human HePTP phosphatase, primary screen, biochemical, absorbance, leukemia target | Tyrosine-protein phosphatase non-receptor type 7 (Homo sapiens), P35236 | recombinant HePTP phosphatase activity, OD absorbance | inhibition, % at 20 µM | 0.64% of 110,000 active; in the data active = inhibition above about 50%;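 also: plate controls were vehicle for no effect and reference inhibitor for full effect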
Smad3 inh: Smad3/FoxH1 peptide binding inhibitors, primary screen, biochemical, TR-FRET. AID 630, 2007. 0.29% of 88,000 active. inhibition, % at 25 µM. TR-FRET Smad3/Dy647-FoxH1 peptide binding, europium anti-His. Mothers against decapentaplegic homolog 3 (Homo sapiens), P84022;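 active = compounds that reduce the energy-transfer binding signal between the protein and its labelled peptide by more than half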;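 also: 0% = Smad3 plus labelled peptide maximal FRET and 100% = peptide-only background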
Target sequence (P84022 whole entry, looked up): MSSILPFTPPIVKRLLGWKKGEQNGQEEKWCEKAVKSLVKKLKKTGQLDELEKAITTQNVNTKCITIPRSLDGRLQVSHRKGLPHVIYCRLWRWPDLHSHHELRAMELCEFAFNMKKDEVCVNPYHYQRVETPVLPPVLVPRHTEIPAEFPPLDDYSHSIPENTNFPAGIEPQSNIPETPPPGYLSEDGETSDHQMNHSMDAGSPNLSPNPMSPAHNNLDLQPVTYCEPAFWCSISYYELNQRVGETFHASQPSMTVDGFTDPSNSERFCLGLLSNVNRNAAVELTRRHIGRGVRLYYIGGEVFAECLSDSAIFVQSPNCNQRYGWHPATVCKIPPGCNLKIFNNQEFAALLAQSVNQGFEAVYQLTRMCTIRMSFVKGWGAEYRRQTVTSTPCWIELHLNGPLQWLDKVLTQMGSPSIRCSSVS
E coli RNAP: E. coli RNAP inhibitors, biochemical; DNA-directed RNA polymerase subunit beta (Escherichia coli (strain K12)), P0A8V2; E. coli RNA polymerase, fluorescence transcription assay; inhibition, %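 (tested at 10 µM)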; 0.2% of 62,000 active; in the data active = inhibition above about 20%;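 also: 0% = enzyme without compound and 100% = no enzyme blank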
MT1-MMP txn act: MT1-MMP promoter reporter activation – cell-based, luciferase luminescence, primary screen | HT1080 MT1-MMP promoter luciferase reporter, overnight; stronger effect = higher value | activation factor at 10 µM | 0.16% of 86,000 active | AID 750, 2007;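 active = activation factor of at least 2 for MT1-MMP transcription at 10 µM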
* marks the source's active call; other numbers are inactive results; · = no result shown; [ ] = remark or other dose.

SMILES	TNAP act DEA	HePTP inh	Smad3 inh	E coli RNAP	MT1-MMP txn act
CCn1c(COc2ccccc2)nnc1SCC(=O)C(C)(C)C	1	7	59*[fluorescence artefact?]	1	1.1
COc1ccc(CN2CCN(S(C)(=O)=O)CC2)cc1Br	·	-1	·	·	·
CCc1ccc(C2(O)CC(C(F)(F)F)=NN2C(=O)Cc2ccc([N+](=O)[O-])cc2)cc1 (centres undefined)	·	·	-5	·	2*
CC1CCN(C(=O)c2ccccc2NC(=O)c2ccco2)CC1	·	103*	·	·	·
COc1cc(OC)cc(C(=O)Nc2ccc(-c3nc4cc(C)cc(C)c4o3)cc2)c1	·	-10	·	·	·
O=C1NC(=S)S/C1=C/c1ccc(OCc2cccc(C(=O)O)c2)cc1	·	12	·	·	·
O=C(Nc1cccnc1)c1ccc(CN(c2ccccc2)S(=O)(=O)c2ccccc2)cc1	·	104*	·	·	·
O=C(O)c1ccc(-c2ccc(C=C3C(=O)c4ccccc4C3=O)o2)cc1Cl	·	52*	·	·	·
COc1cccc(C(=O)NC(NC(=S)Nc2cc(OC)ccc2OC)C(Cl)(Cl)Cl)c1 (centres undefined)	·	-2	·	·	·
COc1ccc(-c2cc(-c3ccccc3O)[nH]n2)cc1	·	0	5	·	2.5*
Cc1sc(NC(=O)c2cc(Cl)ccc2Cl)c(C#N)c1C	·	103*	·	·	·
Cc1ccc(C)n1-c1ccc(Cl)c(C(=O)O)c1	·	104*	·	·	·
COC(=O)c1ccc(-c2ccc(/C=C3\C(=O)NN(c4ccccc4)C3=O)o2)cc1	·	4	·	·	·
COc1cc([N+](=O)[O-])cc(C=C2C(=O)N(C)C(=O)N(C)C2=O)c1O	·	4	·	·	·
CC(C)(C)C(=O)Cn1c(=O)n(CC2CCCO2)c(=O)c2ccccc21 (centres undefined)	0.9	8	-2	4	1.2
COc1ccc(OC)c(S(=O)(=O)Nc2ccc(Oc3ccccc3)cc2)c1	·	·	9	·	1.1
Cc1ccc(-c2cc(-c3ccccc3)c3c(N)c(S(C)(=O)=O)sc3n2)cc1	·	·	13	·	1.1
CC(C)OC(=O)c1cccc(NC(=O)c2ccccc2)c1	·	·	-6	·	2.1*
O=C(Nc1cccc(Cl)c1)c1cccc(NC(=S)Nc2ccccc2)c1	·	8	·	·	·
COC(=O)/C=C(\C)NCCN/C(C)=C/C(=O)OC	·	105*	·	·	·
Cc1ccc(-c2ccccc2)n1-c1ccc(Cl)c(C(=O)O)c1	·	-9	·	·	·
CC1=C(C#N)C(=O)NC(=O)/C1=C\c1ccc(-c2ccc(Cl)c(Cl)c2)o1	·	67*	·	·	·
CCOC(=O)c1c(C)oc2c1c(/C=N/c1ccccn1)c(O)c1ccccc12	0.7	1	4	8	1.4
O=C(/C=C/c1ccco1)NCc1ccc(Cl)cc1	·	10	·	·	·
O=C(O)CN1C(=O)/C(=C\c2ccc(Cl)c(Cl)c2)SC1=S	·	-2	·	·	·
SMILES	TNAP act DEA	HePTP inh	Smad3 inh	E coli RNAP	MT1-MMP txn act
CC(C)CCNC(=O)C(c1cccnc1)N(CCc1ccccc1)C(=O)Cn1nnc2ccccc21 (centres undefined)	·	·	55*	·	1.1
COc1cc(/C=C(\C#N)C(N)=S)ccc1OCc1ccccc1	·	2	·	·	·
Oc1cccc2ccc(SSc3ccc4cccc(O)c4n3)nc12	·	·	60*	·	·
CCCCOc1ccc2c3c(cccc13)C(=O)c1ccccc1-2	·	11	·	·	·
CCOc1ccccc1/C=C1/C(=O)NN(c2ccc(C)c(Cl)c2)C1=O	·	69*	·	·	·
COc1ccc2c(c1)CCC1C2=NN(/C(C)=C/C(C)=O)C1c1ccc(N(C)C)cc1 (centres undefined)	·	-1	·	·	·
CC(=O)c1cccc(NC(=O)CN(c2ccccc2)S(C)(=O)=O)c1	0.9	2	58*	11	1.2
Cc1cc(NS(=O)(=O)c2ccc(NC(=O)c3cc(-c4ccccc4C)nc4ccccc34)cc2)nc(C)n1	·	4	·	·	·
Cc1c(C(=O)Nc2ccc(Cl)cn2)oc2ccccc12	0.8	1	-7	8	2.1*
CCOC(=O)c1ccc2c(c1)C1C=CCC1C(C(=O)O)N2 (centres undefined)	0.9	·	·	5	1
CSc1ccc(/C=C(\NC(=O)c2ccc(C)cc2)C(=O)Nc2cccc(F)c2)cc1	·	-12	·	·	·
CCn1cc(/C=C2\C(=O)NC(=O)N(c3ccccc3)C2=O)c2ccccc21	·	-7	·	·	·
Cc1cc(-c2cc(N)n(-c3ccccc3)n2)c(C)n1C1CCCC1	0.9	-10	-3	4	2*
O=C(NCCCn1ccnc1)c1ccccc1Br	·	5	·	·	·
COc1ccc(CNC(=O)CN(c2cc(C)cc(C)c2)S(C)(=O)=O)cc1	·	4	·	·	·
Cc1[nH]n2c(=O)cc(C(C)(C)C)nc2c1-c1ccccc1	2*	11	-5	7	0.9
Cc1c(Cl)ccc2c1NC(C(=O)O)C1CC=CC21 (centres undefined)	·	103*	·	·	·
C=CCSc1nc2c(c(-c3ccc(Br)cc3)c1C#N)C(=O)CC(C)(C)C2	·	-2	·	·	·
